PubChem BioAssay (EPA / NIEHS)
Calls of active or inactive are those of the source. The calls were made as follows: active = hit-call score of the fitted dose curve at least 0.9, where 1 is the maximum; inactive = score below 0.9.

Legend:
[1] = ATG_ERE_CIS: Attagene CIS-FACTORIAL HepG2 Assay for Estrogen Response Element (ERE) (AID 2282940); conditions: HepG2 ERE cis-reporter, Attagene RNA transcript; actives raise or lower the signal
Summary of the method: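 Transient MRTU transfection of human HepG2; cis-element promoters; 24 h dosing; total RNA → RT (oligo dT) → PCR → 6-FAM primer extension → HpaI digest → CE fluorescence. Bidirectional fit, DMSO baseline.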

[2] = ATG_Ets_CIS: Attagene CIS-FACTORIAL HepG2 Assay for human Erythroblast Transformation Specific (ETS) (AID 2282941); conditions: HepG2 ETS cis-reporter transcription, actives raise or lower the signal
Summary of the method: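 Human HepG2 hepatoma cells were transiently transfected with promoter-driven reporter constructs and treated for 24 hours. Reporter transcripts were quantified by RT-PCR with fluorescent primer extension; bidirectional curve fitting used DMSO as reference.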

[3] = target: Hepatocyte nuclear factor 3-beta (Homo sapiens) (UniProt Q9Y261); assay: ATG_FoxA2_CIS: Attagene CIS-FACTORIAL HepG2 Assay for human Forkhead box A2 (FOXA2) (AID 2282942); conditions: HepG2 cis-reporter transcription factor activity, 24 h; actives raise or lower the signal
Summary of the method: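 Transient MRTU transfection of HepG2 liver cells; 24 h treatment; total RNA → oligo(dT) RT → PCR → FAM primer extension → HpaI cut → CE. Bidirectional fit vs DMSO.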

[4] = ATG_FoxO_CIS: Attagene CIS-FACTORIAL HepG2 Assay for human Forkhead box O (FoxO) (AID 2282943); conditions: HepG2 Attagene cis-reporter, FoxO element, mRNA; actives raise or lower the signal
Summary of the method: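 Human hepatoma HepG2 cells carry transiently introduced reporter transcription units controlled by cis promoter elements. Chemical treatment lasted 24 h, and mRNA signal was compared with DMSO.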

[5] = ATG_GATA_CIS: Attagene CIS-FACTORIAL HepG2 Assay for human GATA Binding Protein (AID 2282944); conditions: HepG2 GATA cis-element reporter, Attagene multiplex mRNA; actives raise or lower the signal
Summary of the method: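 Transient MRTU transfection, HepG2, 24 h compound exposure. Total RNA → oligo(dT) RT → PCR → 6-FAM primer extension → HpaI cut → CE. Bidirectional fit vs DMSO.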

[6] = ATG_GLI_CIS: Attagene CIS-FACTORIAL HepG2 Assay for human Zinc Finger Protein GLI1 (AID 2282945); conditions: HepG2, Attagene cis-factorial reporter mRNA, GLI element; actives raise or lower the signal
Summary of the method: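 Bidirectional curve fits relative to DMSO, using reporter mRNA levels from RT-PCR plus capillary electrophoresis. Cells were HepG2 transiently carrying cis-regulated reporter constructs, harvested 24 h after dosing.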

[7] = target: Bile acid receptor (Homo sapiens) (UniProt Q96RI1); assay: ATG_IR1_CIS: Attagene CIS-FACTORIAL HepG2 Assay for human Nuclear Receptor Subfamily 1 Group H Member 4 (NR1H4), IR1 submotif (AID 2282946); conditions: IR1 reporter transcription, actives raise or lower the signal
Summary of the method: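 Cells (human HepG2) carry transiently transfected cis-promoter reporter transcription units. Compounds are incubated 24 h, total RNA is reverse-transcribed and amplified, and labelled fragments are resolved by capillary electrophoresis. Curves use DMSO as baseline.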

[8] = ATG_GRE_CIS: Attagene CIS-FACTORIAL HepG2 Assay for human Glucocorticoid Response Elements (GRE) (AID 2282947); conditions: HepG2 GRE cis-reporter, Attagene multiplex mRNA; actives raise or lower the signal
Summary of the method: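 Transient MRTU transfection of human HepG2 liver cells; cis-regulated reporters report endogenous factors. 24 h dosing → RNA isolation → RT-PCR → 6-FAM primer extension → HpaI cut → CE fragment analysis. Bidirectional fit, DMSO negative control.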

[9] = ATG_ISRE_CIS: Attagene CIS-FACTORIAL HepG2 Assay for human Interferon Regulatory Factor 1 (IRF1) binding to an Interferon-Stimulated Response Element (ISRE) (AID 2282948); conditions: HepG2 ISRE cis-reporter (Attagene), mRNA transcription readout; actives raise or lower the signal
Summary of the method: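 Cell-based cis-reporter assay; HepG2; 24 h exposure; reporter mRNA by RT-PCR plus capillary electrophoresis fluorescence; activity in either direction scored relative to DMSO.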

[10] = ATG_M_32_CIS: Attagene CIS-FACTORIAL HepG2 Assay for M32 Transcription Factor (Internal Marker) (AID 2282949); conditions: HepG2 Attagene cis-factorial M32 reporter, mRNA; actives raise or lower the signal;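 also: background control marker of the multiplexed CIS panel rather than a real target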
Summary of the method: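 Fluorescent capillary electrophoresis peaks of HpaI-digested, FAM-labelled RT-PCR reporter products give the signal. Source: transiently transfected human liver HepG2 cells, 24 h after chemical dosing; bidirectional fitting against DMSO.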

[11] = ATG_M_06_CIS: Attagene CIS-FACTORIAL HepG2 Assay for M06 Transcription Factor (Internal Marker) (AID 2282950); conditions: HepG2 Attagene CIS-FACTORIAL M06 internal marker reporter; actives raise or lower the signal
Summary of the method: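 Read-out is fluorescence of labelled reporter cDNA fragments resolved by capillary electrophoresis after RT-PCR. Cells: HepG2 carrying transfected cis-promoter reporter units, treated 24 h. Gain or loss of signal fitted relative to DMSO.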

[12] = target: Hypoxia-inducible factor 1-alpha (Homo sapiens) (UniProt Q16665); assay: ATG_HIF1a_CIS: Attagene CIS-FACTORIAL HepG2 Assay for human Hypoxia Inducible Factor 1 (HIF1A) (AID 2282951); conditions: HepG2 Attagene cis-factorial HIF1a reporter transcription; actives raise or lower the signal
Summary of the method: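 Transient MRTU transfection of human HepG2 liver cells, 24 h compound treatment, then total RNA isolation, oligo(dT) reverse transcription, PCR amplification, fluorescent labelling and capillary electrophoresis of reporter fragments. Gain or loss relative to DMSO.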

[13] = target: Hepatocyte nuclear factor 6 (Homo sapiens) (UniProt Q9UBC0); assay: ATG_HNF6_CIS: Attagene CIS-FACTORIAL HepG2 Assay for human Hepatocyte Nuclear Factor 6 (HNF6) (AID 2282952); conditions: HepG2 Attagene cis-factorial HNF6 reporter transcription; actives raise or lower the signal
Summary of the method: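 Multiplexed mRNA reporter assay in transfected HepG2; 24 h dosing; RT-PCR plus capillary electrophoresis fluorescence; DMSO-referenced bidirectional curve fitting.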

[14] = target: Heat shock factor protein 1 (Homo sapiens) (UniProt Q00613); assay: ATG_HSE_CIS: Attagene CIS-FACTORIAL HepG2 Assay for human Heat Shock Transcription Factor 1 (HSE) (AID 2282953); conditions: HepG2 HSE cis-reporter, Attagene RNA transcription; actives raise or lower the signal
Summary of the method: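 HepG2, transient MRTU transfection, cis-promoter reporters (endogenous TF activity). 24 h compound. RNA → oligo(dT) RT → PCR → 6-FAM primer extension → HpaI cut → CE. Bidirectional fit vs DMSO.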

[15] = ATG_MRE_CIS: Attagene CIS-FACTORIAL HepG2 Assay for human Metal Responsive Element (MRE) (AID 2282954); conditions: HepG2 MRE cis-reporter transcription, Attagene multiplex; actives raise or lower the signal
Summary of the method: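 Transient MRTU transfection of HepG2 (FuGene 6); 24 h dosing; total RNA → oligo(dT) RT, PCR, 6-FAM primer extension, HpaI cut, CE. Bidirectional fit vs DMSO.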

[16] = ATG_PBREM_CIS: Attagene CIS-FACTORIAL HepG2 Assay for human Phenobarbital-responsive Enhancer Module (PBREM) (AID 2282955); conditions: HepG2 PBREM cis-reporter, Attagene multiplexed transcription; actives raise or lower the signal
Summary of the method: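 Endogenous transcription factors in human liver HepG2 cells drive a PBREM cis-element reporter, whose transcript level after 24 h treatment is quantified by RT-PCR with capillary electrophoresis; activity fitted in both directions against DMSO.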

[17] = target: Paired box protein Pax-6 (Homo sapiens) (UniProt P26367); assay: ATG_Pax6_CIS: Attagene CIS-FACTORIAL HepG2 Assay for human Paired Box 6 (PAX6) (AID 2282956); conditions: HepG2 CIS-FACTORIAL PAX6 reporter transcription, RNA readout; actives raise or lower the signal
Summary of the method: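 Multiplexed cis-reporter HepG2 system; 24 h treatment; reporter mRNA read by RT-PCR/CE fluorescence; bidirectional fit vs DMSO.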

[18] = ATG_PXRE_CIS: Attagene CIS-FACTORIAL HepG2 Assay for human Pregnane X Receptor Element (PXRE) (AID 2282957); conditions: HepG2 Attagene CIS-FACTORIAL PXRE reporter, mRNA; actives raise or lower the signal
Summary of the method: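 Cells: HepG2, transiently transfected reporter units under cis promoter control. Exposure: 24 h. Detection: reporter mRNA via RT-PCR/CE fluorescence; bidirectional fitting, DMSO-referenced.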

[19] = ATG_PPRE_CIS: Attagene CIS-FACTORIAL HepG2 Assay for human Peroxisome Proliferator-activated Response Element (PPRE) (AID 2282958); conditions: HepG2 PPRE cis-element reporter, Attagene transcription factor profiling; actives raise or lower the signal
Summary of the method: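 HepG2, transient MRTU transfection (cis promoter elements, endogenous TFs). 24 h dosing. RNA → oligo(dT) RT → PCR → 6-FAM primer extension → HpaI digest → CE. Bidirectional fit vs DMSO.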

[20] = ATG_RORE_CIS: Attagene CIS-FACTORIAL HepG2 Assay for human RAR-related Orphan Receptor Element (RORE) (AID 2282959); conditions: HepG2 Attagene cis-factorial RORE reporter, mRNA; actives raise or lower the signal
Summary of the method: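 Transient MRTU transfection of human HepG2 liver cells (FuGene 6); 24 h compound exposure; TriZol RNA, oligo(dT) RT, PCR, FAM labeling, HpaI cut, CE fragment analysis. DMSO = negative control/baseline.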

Measured: AC50

Chain of Heat shock factor protein 1 (Homo sapiens) (Q00613 whole entry, looked up): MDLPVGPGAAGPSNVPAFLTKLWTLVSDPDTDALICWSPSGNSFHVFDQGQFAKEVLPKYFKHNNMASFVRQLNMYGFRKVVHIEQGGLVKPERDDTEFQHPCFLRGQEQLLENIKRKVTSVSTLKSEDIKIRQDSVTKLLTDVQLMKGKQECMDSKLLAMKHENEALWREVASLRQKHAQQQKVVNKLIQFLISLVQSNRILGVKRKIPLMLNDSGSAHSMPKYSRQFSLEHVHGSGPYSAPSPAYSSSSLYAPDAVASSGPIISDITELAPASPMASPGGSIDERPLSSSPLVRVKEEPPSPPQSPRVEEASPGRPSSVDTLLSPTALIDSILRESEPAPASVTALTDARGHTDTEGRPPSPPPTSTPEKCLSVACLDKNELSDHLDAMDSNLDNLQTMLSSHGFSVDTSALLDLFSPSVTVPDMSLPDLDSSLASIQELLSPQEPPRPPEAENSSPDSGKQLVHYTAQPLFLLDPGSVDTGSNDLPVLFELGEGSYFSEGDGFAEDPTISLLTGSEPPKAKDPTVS
Chain of Hepatocyte nuclear factor 6 (Homo sapiens) (Q9UBC0 whole entry, looked up): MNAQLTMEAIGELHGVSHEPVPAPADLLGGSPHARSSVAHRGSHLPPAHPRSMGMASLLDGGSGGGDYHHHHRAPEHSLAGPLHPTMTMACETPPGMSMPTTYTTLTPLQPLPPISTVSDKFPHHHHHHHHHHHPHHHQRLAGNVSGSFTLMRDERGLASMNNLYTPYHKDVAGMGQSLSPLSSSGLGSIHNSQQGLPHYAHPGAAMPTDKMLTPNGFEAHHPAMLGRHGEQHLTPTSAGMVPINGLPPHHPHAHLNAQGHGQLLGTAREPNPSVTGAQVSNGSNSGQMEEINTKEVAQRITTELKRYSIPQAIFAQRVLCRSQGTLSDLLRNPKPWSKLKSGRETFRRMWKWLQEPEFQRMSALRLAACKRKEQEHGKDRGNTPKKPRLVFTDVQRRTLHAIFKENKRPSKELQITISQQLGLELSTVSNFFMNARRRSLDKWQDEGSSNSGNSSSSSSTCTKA
Chain of Paired box protein Pax-6 (Homo sapiens) (P26367 whole entry, looked up): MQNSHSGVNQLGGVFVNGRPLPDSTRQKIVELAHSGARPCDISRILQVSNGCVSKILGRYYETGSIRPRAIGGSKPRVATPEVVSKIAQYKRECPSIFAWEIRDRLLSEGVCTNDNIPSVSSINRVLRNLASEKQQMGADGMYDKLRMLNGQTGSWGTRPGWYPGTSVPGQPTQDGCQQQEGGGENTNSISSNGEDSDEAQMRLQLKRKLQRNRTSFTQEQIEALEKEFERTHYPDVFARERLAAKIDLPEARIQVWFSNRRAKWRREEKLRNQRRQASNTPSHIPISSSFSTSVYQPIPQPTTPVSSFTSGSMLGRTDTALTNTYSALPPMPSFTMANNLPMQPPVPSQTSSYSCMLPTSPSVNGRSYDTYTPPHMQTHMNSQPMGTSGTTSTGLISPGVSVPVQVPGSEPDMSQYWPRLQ
Chain of Hypoxia-inducible factor 1-alpha (Homo sapiens) (Q16665 whole entry, looked up, the tested form may be a part): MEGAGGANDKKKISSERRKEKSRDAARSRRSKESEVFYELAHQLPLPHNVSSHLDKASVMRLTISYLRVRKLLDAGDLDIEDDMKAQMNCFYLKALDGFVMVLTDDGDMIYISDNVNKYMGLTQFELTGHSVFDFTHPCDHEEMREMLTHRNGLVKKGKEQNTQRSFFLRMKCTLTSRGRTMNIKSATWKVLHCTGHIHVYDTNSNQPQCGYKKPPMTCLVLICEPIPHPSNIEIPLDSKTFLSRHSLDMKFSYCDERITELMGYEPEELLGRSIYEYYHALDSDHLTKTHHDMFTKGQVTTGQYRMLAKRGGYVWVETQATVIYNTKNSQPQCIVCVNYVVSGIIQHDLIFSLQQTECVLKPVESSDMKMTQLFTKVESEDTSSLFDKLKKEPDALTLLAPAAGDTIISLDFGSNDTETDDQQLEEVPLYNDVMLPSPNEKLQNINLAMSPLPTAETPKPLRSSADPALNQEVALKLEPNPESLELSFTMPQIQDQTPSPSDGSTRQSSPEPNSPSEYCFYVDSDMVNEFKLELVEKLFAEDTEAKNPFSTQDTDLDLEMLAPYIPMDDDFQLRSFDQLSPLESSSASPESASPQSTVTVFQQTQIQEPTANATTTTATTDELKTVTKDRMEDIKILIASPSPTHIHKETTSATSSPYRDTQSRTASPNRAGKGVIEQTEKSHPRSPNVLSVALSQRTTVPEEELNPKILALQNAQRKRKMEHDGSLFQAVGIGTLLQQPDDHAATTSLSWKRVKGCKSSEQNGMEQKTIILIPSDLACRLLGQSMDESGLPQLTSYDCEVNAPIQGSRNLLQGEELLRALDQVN
Chain of Hepatocyte nuclear factor 3-beta (Homo sapiens) (Q9Y261 whole entry, looked up): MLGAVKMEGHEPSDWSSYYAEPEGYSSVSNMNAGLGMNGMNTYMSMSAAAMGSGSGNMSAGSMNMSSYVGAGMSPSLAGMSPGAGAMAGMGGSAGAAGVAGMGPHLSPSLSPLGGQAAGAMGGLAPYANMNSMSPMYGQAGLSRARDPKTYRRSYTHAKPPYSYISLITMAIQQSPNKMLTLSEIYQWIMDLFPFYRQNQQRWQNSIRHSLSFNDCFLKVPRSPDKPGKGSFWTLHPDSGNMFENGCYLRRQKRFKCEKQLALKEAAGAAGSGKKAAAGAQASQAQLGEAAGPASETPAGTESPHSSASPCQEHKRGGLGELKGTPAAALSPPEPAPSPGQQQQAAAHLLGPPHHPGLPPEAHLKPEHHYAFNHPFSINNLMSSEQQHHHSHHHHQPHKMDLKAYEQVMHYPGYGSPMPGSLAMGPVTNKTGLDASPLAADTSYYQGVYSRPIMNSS
Chain of Bile acid receptor (Homo sapiens) (Q96RI1 whole entry, looked up, the tested form may be a part): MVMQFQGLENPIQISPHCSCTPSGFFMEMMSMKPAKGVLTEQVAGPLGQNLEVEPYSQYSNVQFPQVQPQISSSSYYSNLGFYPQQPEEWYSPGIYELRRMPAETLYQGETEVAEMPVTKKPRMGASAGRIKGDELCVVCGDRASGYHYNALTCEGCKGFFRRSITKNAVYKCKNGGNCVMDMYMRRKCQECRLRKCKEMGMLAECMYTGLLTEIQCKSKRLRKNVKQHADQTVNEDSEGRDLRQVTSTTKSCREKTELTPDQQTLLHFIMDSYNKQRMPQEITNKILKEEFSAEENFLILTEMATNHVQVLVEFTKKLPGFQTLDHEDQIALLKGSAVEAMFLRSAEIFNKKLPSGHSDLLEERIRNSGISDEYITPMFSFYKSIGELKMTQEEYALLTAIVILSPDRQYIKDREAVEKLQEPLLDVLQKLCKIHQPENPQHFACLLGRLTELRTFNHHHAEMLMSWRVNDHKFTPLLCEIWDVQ

CCCCC(CC)COC(=O)Cl (stereo unspecified)
inactive: [1] | [2] | [3] | [4] | [5] | [6] | [7] | [8] | [9] | [10] | [11] | [12] | [13] | [14] | [15] | [16] | [17] | [18]

C[As+](C)(C)CC(=O)[O-]
inactive: [1] | [2] | [3] | [4] | [5] | [6] | [7] | [8] | [9] | [10] | [11] | [12] | [13] | [14] | [15] | [16] | [17] | [18] | [19] | [20]

O=C/C(Cl)=C(/Cl)C(=O)O
inactive: [1] | [2] | [3] | [5] | [6] | [8] | [10] | [11] | [12] | [16] | [19] | [20]
active: [4] 132 µM | [7] 46 µM | [9] 100 µM | [13] 136 µM | [14] 151 µM | [15] 136 µM | [17] 132 µM | [18] 167 µM

O=[N+]([O-])c1ccc(Nc2ccccc2)cc1
active: [9] 130 µM | [15] 80.4 µM | [16] 23.8 µM | [18] 26.9 µM
inactive: [1] | [2] | [3] | [4] | [5] | [6] | [7] | [8] | [10] | [11] | [12] | [13] | [14] | [17] | [20]

CC(F)(F)CC(F)(F)F
inactive: [1] | [2] | [3] | [4] | [5] | [6] | [7] | [8] | [9] | [10] | [11] | [12] | [13] | [14] | [15] | [16] | [17] | [18] | [19] | [20]

CCN(N=O)C(N)=O
inactive: [1] | [2] | [3] | [4] | [5] | [6] | [7] | [8] | [9] | [10] | [11] | [12] | [13] | [14] | [15] | [17] | [18] | [19] | [20]

CC(=O)C(F)(F)C(F)(F)F
inactive: [1] | [2] | [3] | [4] | [5] | [6] | [7] | [8] | [9] | [10] | [11] | [12] | [13] | [14] | [15] | [16] | [17] | [18] | [19] | [20]
